Results on 49 molecules are retold here after PubChem BioAssay AID1159614 (National Center for Advancing Translational Sciences (NCATS), 2016).

Structures are written as SMILES. Screen size: about 45,000 compounds; about 65 (0.1%) were called active. This is one part of a sample in which actives are shown more often than they occur. Unmarked numbers belong to inactive results. Calls come from the whole dose curve; as a rule, active = well fitted activation curve with a large enough effect; inconclusive = small, poorly fitted or top-dose-only effect; inactive = no such curve, though single readings can be large or run the other way.
Potency is the fitted concentration of half-maximal effect.

Sequence of Galactocerebrosidase (Homo sapiens) (P54803 whole entry G286D): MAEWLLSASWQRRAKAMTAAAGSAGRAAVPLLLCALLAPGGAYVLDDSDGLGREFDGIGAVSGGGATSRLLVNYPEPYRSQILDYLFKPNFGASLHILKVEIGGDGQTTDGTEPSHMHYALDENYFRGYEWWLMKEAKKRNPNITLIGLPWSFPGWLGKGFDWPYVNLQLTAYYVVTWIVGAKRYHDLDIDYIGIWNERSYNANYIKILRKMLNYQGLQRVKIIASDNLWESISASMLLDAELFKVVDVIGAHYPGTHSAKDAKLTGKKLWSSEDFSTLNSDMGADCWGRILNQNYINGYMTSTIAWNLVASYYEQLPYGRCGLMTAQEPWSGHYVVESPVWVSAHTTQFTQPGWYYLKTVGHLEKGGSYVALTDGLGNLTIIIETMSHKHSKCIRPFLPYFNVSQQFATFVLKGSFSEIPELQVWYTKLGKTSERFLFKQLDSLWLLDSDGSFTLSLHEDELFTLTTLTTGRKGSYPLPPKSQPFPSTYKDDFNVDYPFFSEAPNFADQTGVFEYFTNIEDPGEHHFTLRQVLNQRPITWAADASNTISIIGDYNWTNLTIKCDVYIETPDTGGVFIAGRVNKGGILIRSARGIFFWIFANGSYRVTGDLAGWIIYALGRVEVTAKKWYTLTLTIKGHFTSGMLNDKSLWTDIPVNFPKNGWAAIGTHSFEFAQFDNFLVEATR

This assay has as its target Galactocerebrosidase (Homo sapiens) (UniProt P54803). In words: A Novel Cell-Based Assay to Identify Small Molecules for B -Galactocerebrosidase. For activation: 0% is about no effect. Note: nearly all actives have a fitted effect of over 65% in size. As to conditions: 145M-Twi-hGALC-G270D cells (Twitcher mouse brain line with human GALC G270D), HMU-beta-Gal fluorescence, 48 h; series mostly up to 57.5 µM; activation: at the top concentration. An excerpt:
Lysosomal storage diseases (LSDs) are caused by genetic mutations in genes encoding proteins important for normal lysosomal function. Globoid cell leukodystrophy (GLD), mostly known as Krabbe disease, is a prototype of the neurological LSDs caused by deficiency of beta-galactocerebrosidase (GALC). In brain specimens of GLD patients, psychosine levels are substantially elevated. At elevated concentrations, psychosine becomes cytotoxic to neuronal cells, particularly to oligodendrocytes (OLG), neural cells responsible for myelin formation. Therefore, the biochemical disturbances in GLD are manifested by different degrees of brain demyelination resulting in a broad spectrum of neurological manifestations. Most of the FDA-approved therapies are based on enzyme replacement therapeutic (ERT) agents, which treat non-neurological symptoms of Gaucher disease, Fabry disease, few mucopolysaccharidoses and Pompe disease. Unfortunately, in GLD, a primarily neurological LSD, ERT agents, as large molecular weight molecules unable to cross the blood-brain barrier, which makes this an inefficacious therapeutic approach. In GLD, increasing the residual GALC activity just above the critical threshold (~10% of wild type enzymatic activity), the cytotoxic levels of psychosine will be reduced, avoiding the OLGs apoptosis and the subsequent demyelination process. This will translate in disease stabilization and amelioration of GLD patient symptoms.
A cell-based assay in 1,536-well plate format was developed to implement a quantitative high-throughput screening (qHTS) assay using GLD-disease relevant cells to identify small molecules that produce enhancements of the residual enzymatic activity levels of mutants GALC found and prevalent in GLD patients. Compounds that are active may therefore have some therapeutic application for GLD. After the treatment of live cells for a determined period, using a fluorescent GALC specific substrate, the mutant residual GALC activity is measured. This cell-based qTHS assay was used to screen part of the MLPCN library for small molecule able to increase the mutant GALC enzymatic activity. In this assay, increased fluorescent signal corresponds to enhanced levels of mutant GALC residual enzymatic activity. Activation is the desired outcome for this assay.
NIH Chemical Genomics Center [NCGC]
NIH Molecular Libraries Probe Centers Network [MLPCN]
Assay Submitter (PI): Gustavo Maegawa MD,PhD, University of Florida, Gainesville, FL
2)#Two cell lines were established for the assay: 145M-Twi-hGALC-G270D (brain-derived Twitcher cell line stably expressing human GALC-G270D) and 145M-Twi-hGALC-WT (same 145M-Twi stably expressing human GALC wild type). The Twitcher is the murine C57B/6 model for GLD with naturally occurring homozygous nonsense GALC mutation. The 145M-Twi cell line was established at Maegawa lab (Ribbens J et al 2014).
a.#Media: DMEM/F12 (1:1) with 10% fetal bovine-serum (FBS) with penicillin/streptomycin (PS-1X - 100 I.U./mL of penicillin+100 ug/mL of streptomycin).
b.#The 6-Hexadecanoylamino-4-methylumbelliferyl-b-D-galactoside (HMU-B-gal) substrate was prepared as per Wiederschain et al 1992. Using 20-mL borosilicate tubes, 2.20 mg of HMU-b-Gal was added in each tube to prepare substrate-film with a final air-nitrogen stream evaporation to remove all diluent solvents.
c.#The HMUb-Gal substrate buffer consists of 0.2 M Na2HPO4 (sodium phosphate dibasic)/ 0.1 M Citric Acid with the pH adjusted to 5.2 using HCl. Sodium Azide at 0.02% and Sodium Taurocholate (NaTC) at 1 mg/mL were added to this substrate buffer.
d.#The HMU-b-Gal stopping buffer consist of 0.5 M NaHCO3 (sodium bicarbonate) /0.5 M Na2CO3 (sodium carbonate). […] Triton X-100 at 0.25% was added.
4)#Preparation of HMU-b-Gal substrate tubes
Adding 18.6 mL of the HMUb-Gal substrate buffer to each 20-mL tube (2.20 mg of HMU-b-Gal) will reach a concentration of 0.2 mM. Vortex well the tube until the solution is fully homogenized (clear cloudy solution). […]
Take `COc1cc(NC(=O)CCn2nc(C)cc2C)cc(OC)c1OC`: the “activation” value is 0.94%.
For the molecule `CC(C)(C)OC(=O)N1CCC(c2c(C(=O)Nc3ccc4c(c3)OCO4)cnn2-c2ccccc2)CC1`, the “activation” value was -3.46%.
Take `COc1ccccc1/C=C/c1nc(C#N)c(NC(C)c2ccccc2)o1` (centres undefined): the “activation” value was -13.4%.
The same measure, in the same setting: the result for `Cc1ccc(-n2ncc3c(=O)n(Cc4cccc(C(F)(F)F)c4)cnc32)cc1C` reads -13.3%; that for `COc1ccc(OCCCn2c(C)nc3cc(C)c(C)cc32)cc1`, -10.3%; that for `Cc1ccc(Cl)cc1N1CCN(C(=O)c2cnc3c(-c4ccc(F)cc4)c(C)nn3c2C)CC1`, -9.19%.
As for `CC(=O)Nc1ccc2nc(SCCOc3cc(C)cc(C)c3)sc2c1`, the “activation” value is -29.8%.
Regarding `CCOC(=O)c1c(C)n(S(=O)(=O)c2ccc(C)cc2C)c2ccc(NS(=O)(=O)c3ccc(C)cc3C)cc12`, the “activation” value is -2.18%.
The same measure, in the same setting: the result for `CCCCCn1c(=O)[nH]c2cc(C(=O)NCCN(C)CCCC)ccc2c1=O` reads -11.4%; that for `COC(=O)c1nc(Cl)c(Cl)nc1N`, -15.2%; that for `CC(=O)N1c2ccccc2CC1C(=O)N1CCN(c2ccc(F)cc2)CC1` (centres undefined), -14.3%.
For the molecule `COc1cc(NC(=O)c2nn(-c3ccc(C)cc3)c(=O)c3c2c2ccccc2n3C)cc(OC)c1OC`, the “activation” value is -20.9%.
As to `COc1ccc(-c2cn3nc(N4CCCC(C(=O)NCCCOC(C)C)C4)sc3n2)cc1` (centres undefined), the “activation” value was -13.8%.
On the same count and under the same terms, the result for `O=c1[nH]c2cc(Br)ccc2n2cccc12` reads -12.7%; that for `O=C(NCc1ccccc1)c1cccc(NC(=O)N2CCSc3ncccc32)c1`, -9.3%.
Turning to `COc1ccccc1N1CCN(c2ncnc3onc(-c4cccc(Cl)c4)c23)CC1`, the “activation” value was -9.65%.
As for `Cc1ccc2nc(COc3cccc(NC(=O)c4ccccc4Cl)c3)cc(=O)n2c1`, the “activation” value is -12.6%.
For the molecule `CCOc1ccc(OCC)c(NC(=O)c2cc(C)nc3c2c(C)nn3-c2cccc(Cl)c2C)c1`, the “activation” value was -12.6%.
As for `CCCCN1C(=O)c2[nH]nc(-c3ccccc3O)c2C1c1cccc(OCc2ccccc2)c1` (centres undefined), the “activation” value is -9.56%.
For `COC(=O)/C=C(/C)N`, the “activation” value was -6.02%.
With `Cc1ccc(S(=O)(=O)c2c(Nc3cccc(Cl)c3)sc(C(=O)c3ccc4c(c3)OCO4)c2N)cc1`, the “activation” value is -7.44%.
Take `COc1cccc(C(=O)NC(=O)Nc2ccc(-c3cc(C(F)(F)F)nn3-c3ccccc3)cc2)c1`: the “activation” value is 1.48%.
`Cc1ccc(Cn2c(CCCNC(=O)C3CCCCC3)nc3ccccc32)cc1`: the “activation” value is -11.3%.
For the molecule `COc1ccc(Cl)cc1NC(=O)C(C)Sc1nc2c(c(=O)[nH]1)CCCC2` (centres undefined), the “activation” value is 5.09%.
On the same count and under the same terms, with `CCc1nccn1S(=O)(=O)c1cc(Br)ccc1Br` the figure was -5.8%; with `CCOC(=O)c1ccccc1NC(=O)c1sc2nc(-c3ccc(F)cc3)cn2c1C`, -13.4%.
Same read-out and setting: the result for `COc1ccc(C)cc1Nc1nc2ccccc2c2nnc(C)n12` reads -10.1%; that for `Cc1ccc(Oc2c(C(F)(F)F)oc3c(CN4CCCCC4)c(O)ccc3c2=O)cc1`, -11.8%; that for `O=C(CSc1oc(-c2ccco2)nc1S(=O)(=O)c1ccccc1)c1ccc(Cl)cc1`, -25.8%.
Take `Fc1ccccc1Oc1ncnc2c1oc1ccccc12`: the “activation” value was -10.2%.
Still for that read-out and setting: with `O=C(NC1CC(=O)N(c2ccccc2)C1)c1ccco1` (centres undefined) the figure was -16.5%.
Same read-out and setting: with `COc1ccc(-c2ccc(=O)n(CC(=O)Nc3ccc(Br)cc3F)n2)cc1` the figure was -6%; with `Cc1ccc(CCNC(=O)C2CCN(c3nnc(-n4cccc4CNc4ccc(C)cc4)s3)CC2)cc1`, 6.11%.
With `CCN(CC)c1nn2c(=O)c(C(=O)NCCc3ccccc3)cnc2s1`, the “activation” value is -13%.
In the case of `COc1cccc(Cn2c(CNS(=O)(=O)c3ccc(Cl)s3)nc3cccnc32)c1`, the “activation” value is 7.72%.
As to `COc1ccc(C2Sc3ccccc3NC3=C2C(=O)c2ccccc23)c(OC)c1OC` (centres undefined), the “activation” value was -16.7%.
Take `COc1cc(Cl)c(C)cc1Nc1nnc(-n2nc(C)cc2C)c2ccccc12`: the “activation” value is -10.6%.
Same read-out and setting: with `CC(C)C(=O)Nc1nc2c(s1)CC(C(C)(C)C)CC2` (centres undefined) the figure was -11%.
For the molecule `CCC(=O)N1c2ccccc2CC1C(=O)N1CCN(c2ccccc2)CC1` (centres undefined), the “activation” value was 11.7%.
In the case of `Cc1ccc(C)c(NC(=O)C2CCCN(S(=O)(=O)c3cn(C)cn3)C2)c1` (centres undefined), the “activation” value was 2.62%.
For `CCn1cc2nc(SCc3cccc(F)c3)n(CCc3ccccc3)c(=O)c2n1`, the “activation” value was -27.4%.
For `COc1ccc(CNC(=O)c2ccc(NC(=O)N3CC4CCCN4c4ccccc43)cc2)cc1` (centres undefined), the “activation” value was -12.2%.
Turning to `CN(Cc1ccccc1)c1ccc(-c2nc(-c3ccccc3)no2)cc1[N+](=O)[O-]`, the “activation” value is -39.7%.
Take `Cc1ccc(NC(=O)CSc2nc3ccccc3c3nc(CCn4cncc4C)nn23)cc1F`: the “activation” value was -12.2%.
Still for that read-out and setting: the result for `CCOC(=O)c1c(C)[nH]c(C)c1S(=O)(=O)NCC(=O)NCc1cccc(C)c1` reads -12.1%.
On to `COc1ccc(-c2c(C)c3ccc(O)c(CN4CCCC4)c3oc2=O)cc1OC`, for which the Potency is 39.8 µM (active).
On to `COc1cccc(NC(=O)c2ccc3nc(CCc4ccccc4)oc3c2)c1`, for which the “activation” value was -18.4%.
As for `COc1ccc(-c2c(C)c3ccc(O)c(CN4CCN(C)CC4)c3oc2=O)cc1OC`, the “activation” value was -9.31%.
Still for that read-out and setting: the result for `CCOC(=O)c1ccc(NC(=O)CCn2cnnn2)cc1` reads -12.4%.
